Bioassay records from PubChem BioAssay.
The list is not random: actives were taken first. Their share in the collection is about 1.1%.
PKA-R1A act: activators of PKA-R1A holoenzyme, primary screen, biochemical, fluorescence polarization, Cy5-IP20, bovine R1A, mouse PKAc; cAMP-dependent protein kinase type I-alpha regulatory subunit (Bos taurus) + …; 340,000 compounds, 0.083% hits; PKA-R1A dissociation; scaled: DMSO 0%, 113 µM cGMP 100%; activation, % at 11.4 µM;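 active means percent activation above the mean of all tested compounds plus 3 SD, cut at about 19% in these data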;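 further: higher means more PKAc released from R1A so a rise in polarization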
bovine MsrA act: bovine MsrA enzyme activators, primary screen, biochemical, absorbance, HTS | Methionine sulfoxide reductase A (Bos taurus) | purified bovine MsrA, absorbance read-out | activation, % at 10.6 µM | 360,000 compounds, 0.3% hits; in the data active means activation above about 7.5%;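 further: 0% = vehicle and 100% = reference activator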
PKA-R2B act: activators of PKA-R2B holoenzyme, primary screen, biochemical, fluorescence polarization, Cy5-IP20, human | cAMP-dependent protein kinase catalytic subunit beta (Homo sapiens) + cAMP-dependent … | PKA-R2B holoenzyme dissociation; R2B truncated from residue 108, S112A mutant; 0% DMSO only, 100% 113 µM cGMP | activation, % at 11.4 µM | 340,000 compounds, 0.079% hits | AID 504700, 2011;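 active means activation above a cutoff set at the mean over all compounds plus 3 SD, cut at about 18% in these data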;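 further: higher means more holoenzyme dissociation and a rise in polarization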
Target sequence (P31323 whole entry, looked up, other chains not shown, the tested form may be a part): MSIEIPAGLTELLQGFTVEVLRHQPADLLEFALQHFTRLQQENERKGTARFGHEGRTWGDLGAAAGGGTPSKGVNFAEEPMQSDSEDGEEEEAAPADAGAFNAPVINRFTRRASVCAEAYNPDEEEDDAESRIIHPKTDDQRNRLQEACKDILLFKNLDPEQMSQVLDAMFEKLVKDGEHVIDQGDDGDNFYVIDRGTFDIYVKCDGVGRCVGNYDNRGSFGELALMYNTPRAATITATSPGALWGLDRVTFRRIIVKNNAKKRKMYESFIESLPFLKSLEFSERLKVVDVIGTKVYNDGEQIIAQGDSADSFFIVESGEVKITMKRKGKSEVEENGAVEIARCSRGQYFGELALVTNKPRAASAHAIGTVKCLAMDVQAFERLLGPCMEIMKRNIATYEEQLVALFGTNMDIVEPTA
MsrA inh: bovine MsrA enzyme inhibitors, primary screen, biochemical, absorbance, HTS; AID 651718, 2012; purified bovine MsrA, absorbance read-out; inhibition, % at 15.5 µM; 360,000 compounds, 0.75% hits; in the data active means inhibition above about 4.5%;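 further: 0% = vehicle wells with enzyme and 100% = reference inhibitor wells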
R1A FP artifact: FP signal interference without PKA proteins, confirmation, artefact control for PKA-R1A activator project, biochemical, fluorescence polarization, triplicate; activation, % at 11.4 µM; 280 compounds, 7% hits; AID 504799, 2011; Cy5-IP20 peptide alone, fluorescence polarization artifact counterscreen; shares compounds with PKA-R1A act;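 active means mean activation over triplicate runs exceeds the adjusted cutoff derived for the parent primary screen, cut at about 19% in these data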;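 further: no PKA protein present so any polarization rise reflects compound interference; 0% = tracer peptide mix alone and 100% = mix with added PKA catalytic subunit; higher means stronger polarization artifact and likely false positive in parent screen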
PKA-R1A confirm: activators of PKA-R1A holoenzyme, confirmation, biochemical, fluorescence polarization, Cy5-IP20, triplicate; shares compounds with PKA-R1A act; PKA-R1A holoenzyme dissociation; activation, % at 11.4 µM; 280 compounds, 9% hits; AID 504800, 2011;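 active means mean activation over replicate wells exceeds the adjusted hit threshold taken from the earlier primary screen, cut at about 20% in these data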;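 further: 0% = holoenzyme mix with DMSO only and 100% = cGMP-activated control wells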
MsrA act confirm: bovine MsrA activators, retest, confirmation, biochemical, absorbance, HTS | shares compounds with bovine MsrA act | purified bovine MsrA, absorbance read-out | activation, % at 10.6 µM | 1,000 compounds, 12% hits; in the data active means activation above about 4%;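 further: enzyme coupled to thioredoxin and thioredoxin reductase with NADPH; 0% = vehicle wells and 100% = reference activator wells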
Starred values were filed as active, the others as inactive; x = no result shown.

SMILES	PKA-R1A act	bovine MsrA act	PKA-R2B act	MsrA inh	R1A FP artifact	PKA-R1A confirm	others
CC(/C=N/Nc1nc(N2CCCCC2)nc(N2CCCCC2)n1)=C\c1ccccc1	-8	-5	-4	2	x	x
COc1ccc(NC(=O)Cn2nnc(-c3ccccc3NC(=O)c3ccco3)n2)cc1	20*	-1	8	0	2	6
Cc1sc(NC(=O)C2CCCCC2C(=O)O)c(C(N)=O)c1-c1ccccc1 (stereo unspecified)	19*	-6	5	1	3	1
O=[N+]([O-])c1ccc(Oc2cccnc2)c([N+](=O)[O-])c1	-1	0	-3	4.5*	x	x
COc1ccc(N2C(=O)c3n[nH]c(C(C)C)c3C2c2ccccc2)cc1 (stereo unspecified)	x	x	x	-1	x	x
CC(CCC(=O)O)C1CC[C@@]2(C)C3C(=O)CC4C(C)(C)C(O)CC[C@]4(C)C3C(=O)C[C@]12C (stereo partly specified)	20*	-3	6	0	8	4
COc1cc(Cl)c(CNC[C@H]2O[C@@H](n3ccc(=O)[nH]c3=O)[C@H](O)[C@@H]2O)c(Cl)c1O	2	10*	-1	0	x	x	MsrA act confirm=-1
CCOC(=O)C1=C(C)OC(N)=C(C#N)C1c1ccsc1 (stereo unspecified)	-2	1	-8	x	x	x
O=C(/C=C/c1ccco1)NCC1COc2ccccc2O1 (stereo unspecified)	19*	-5	8	0	-5	-4
CC(NC(=O)CSc1nc2c(c(C(F)(F)F)n1)CCc1ccccc1-2)c1ccccc1 (stereo unspecified)	19*	-2	-5	-1	6	3
COc1ccccc1-c1csc(NC(=O)c2cc(-c3cccs3)nc3ccccc23)n1	23*	-4	-8	3	-1	3
NC(Cc1ccc(O)cc1)C(=O)NN=Cc1ccccc1O (stereo unspecified)	x	x	x	1	x	x
COC(=O)c1ccccc1NC(=O)C(=O)NCc1ccncc1	21*	-3	-1	-1	1	4
CC(C)c1ccc2[nH]c3c(c2c1)CCC/C3=N\NC(=O)c1ccncc1	-2	-4	-13	1	x	x
CCOC(=O)N1CCN(c2c(F)cc3[nH]c(=S)[nH]c3c2Br)CC1	-2	12*	2	1	x	x	MsrA act confirm=-3
COC(=O)[C@]12C[C@H](CC(=O)NCC3CCCCC3)C(=O)N(CCC3=CCCCC3)C1=C[C@H](C(C)(C)C)O[C@@H]2C	x	x	x	0	x	x
O=C(N[C@H](C(=O)N1CCC[C@H]1C(=O)NCc1ccccc1)C1CCCCC1)c1ccc(Cl)c(Cl)c1	x	x	x	2	x	x
CCC(=O)Nc1ccc(C(=O)Nc2cccnc2)cc1	-10	15*	0	-1	x	x	MsrA act confirm=-1
COc1ccc(NC(=O)Cn2c(=O)oc3cc(Cl)ccc32)c(OC)c1	0	-10	4	-2	x	x
CCOC(=O)CSc1nc2sc3c(c2c(=O)n1-c1ccc(OC)cc1)CCN(C)C3	-11	-5	2	4	x	x
CCOC(=O)[C@@H]1CSCCS(=O)(=O)N1Cc1ccc(C(F)(F)F)cc1	x	x	x	0	x	x
CC(=NNS(=O)(=O)c1ccc([N+](=O)[O-])cc1)c1ccc(C)cc1	-6	-3	-7	0	x	x
CCCCNC(=O)CCn1c(=O)c2ccccc2n(Cc2ccc(F)cc2)c1=O	22*	-4	11	-1	0	-3
Cc1cccc(C)c1NC(=O)C(CCc1ccccc1)N1CCN(CCN(C)C)CC1 (stereo unspecified)	x	x	x	0	x	x
CC(OC(=O)c1ccccc1O)C(=O)Nc1ccc(Cl)cn1 (stereo unspecified)	19*	-1	-7	1	0	-2
SMILES	PKA-R1A act	bovine MsrA act	PKA-R2B act	MsrA inh	R1A FP artifact	PKA-R1A confirm	others
O=C(COC(=O)/C=C/c1ccc2c(c1)OCO2)NC1CC1	8	-7	7	3	x	x
Cc1ccc(-c2csc3n[nH]c(=S)n23)cc1	-10	12*	-5	-1	x	x	MsrA act confirm=2
Brc1ccccc1CN1CCC(N2CCCCC2)CC1	21*	-3	9	1	5	6
COc1ccc(C(=O)/C(C#N)=N/Nc2ccccc2[N+](=O)[O-])cc1	0	-1	-7	3	x	x
O=S(=O)(c1ccc(C(F)(F)F)cc1)N1CCCc2nc(-c3ccc(F)cc3)ccc21	x	x	x	0	x	x
Cc1cc(Oc2cccnc2)ccc1NC(=O)Cc1cn(C)c2ccccc12	x	x	x	0	x	x
CCN(CC)c1ccc(/C=N/NC(=O)c2ccc3nc[nH]c3c2)cc1	-8	-3	0	4	x	x
COc1cccc(C(=O)Nc2nnc(SCC(=O)Nc3ccc(NC(C)=O)cc3)s2)c1	20*	-1	5	1	1	-3
CCOC(=O)c1c(NC(=O)CCC(=O)O)sc2c1CCCCC2	20*	-7	0	1	3	9
Cc1cccc(NS(=O)(=O)c2c(C(=O)N3CCCC3)c(C)n(C)c2C)c1	21*	-12	-3	0	4	2
CN(C)c1ccc(NC(=O)CSc2nc3ccccc3c(=O)n2CC2CCCO2)cc1 (stereo unspecified)	3	-3	-5	0	x	x
Cc1ccc(N/N=C2/CCCNC2=O)cc1	-4	-10	-4	0	x	x
O=C(O)c1cccc2c1-c1ccc([N+](=O)[O-])cc1C2=O	-2	-1	-6	3	x	x
[O-][n+]1ccccc1SCc1ccccc1	19*	-1	3	1	2	3
CC(=C/c1ccc(C(C)C)cc1)/C=N/NC(=O)c1ccncc1	11	-8	-5	1	x	x
COc1ccc(CC(=O)N2N=C(c3ccncc3)CC2(O)C(F)(F)F)cc1 (stereo unspecified)	1	-4	-5	2	x	x
O=C(NCc1ccccc1)[C@H]1CCCN1	x	x	x	0	x	x
Cn1c(SCC(=O)Nc2nnc(-c3ccccc3)o2)nnc1C1CC1	19*	-6	2	1	2	1
CCCSc1nnc(NC(=O)CSc2sc3c(O)cc(=O)[nH]c3c2C#N)s1	-1	-4	-2	1	x	x
Fc1ccc(-c2csc(=S)[nH]2)cc1	-11	8.0*	4	2	x	x	MsrA act confirm=1
COC(=O)c1cc2c(c3c4cc(F)ccc4n(S(=O)(=O)c4ccccc4)c13)C(=O)N(Cc1ccc(N(C)C)cc1)C2	x	x	x	0	x	x
OC(COc1ccc2ccccc2c1)Cn1ccnc1 (stereo unspecified)	7	8.1*	-3	-1	x	x	MsrA act confirm=-2
